Assay results: PubChem BioAssay AID624264 (National Center for Advancing Translational Sciences (NCATS), 2012)
Some of the results follow. Results filed as inconclusive are left out. Unmarked numbers belong to inactive results. Calls follow the shape of the dose curve; as a rule, active = well fitted curve in the direction sought with a large enough effect; inconclusive = small, poorly fitted or top-dose-only effect, or another doubt; inactive = no such curve, though single readings can be large or run the other way.

Test: qHTS for Inhibitors of Glutaminase (GLS): Hit Confirmation using Cytotoxicity
Conditions: HEK-293 viability, CellTiter-Glo luminescence, 24 h; series mostly up to 46.1 µM; activity change, negative = cytotoxicity: at the top concentration
Source text: Glutaminase (GLS) catalyzes the hydrolysis of glutamine into glutamate and ammonia. It plays a critical role in glutaminolysis, which is an important energy source for proliferating cells. It was shown that c-Myc, an oncogenic transcription factor known to regulate microRNAs and to stimulate cell proliferation, increases glutamine metabolism by stimulating the expression of GLS via direct suppression of miR23a and miR23b. […] GLS is also thought to play a pathogenic role on HAD using a human HIV-1 infected macrophage system. […] GLS inhibition limits glutamate release and provides neuroprotection against HIV-1 infected macrophages. […] The overall goal of this project is to identify small molecule inhibitors of GLS through quantitative high throughput screening (qHTS) of the MLSMR. A validated potent and selective inhibitor can be used as a tool molecule to further study the pharmacology of its target as well as explore its potential therapeutic application in cancer and inflammatory neurological disorders, such as HIV1-associated dementia (HAD) and multiple sclerosis. This is a hit confirmation assay using a cytotoxic read-out to exclude cytotoxic compounds. Toxic compounds will be labeled as active and excluded in future experiment. NIH Chemical Genomics Center [NCGC] NIH Molecular Libraries Probe Centers Network [MLPCN] MLPCN Grant: DA032470 Assay Submitter (PI): Barbara S. Slusher, Johns Hopkins University
HEK-293 cells are grown in a flask up to 80% confluence. Cells will be trypsinized, washed, and resuspended in MEM Eagle + 10% FBS + 1% pen-strep media at the concentration of 120 cells/microl. Five microl/well of cell solution will be dispensed into a 1536-well assay plates (Greiner, solid white medium-binding plates) with Auror Discovery BioRAPTR Flying Reagent Dispenser (FRD; Beckton-Dickenson). Cells will be pre-incubated at 37 °C, 5% CO2 for 4hrs. Compound and control solutions (23nl) will then be transferred to the assay plate using the Kalypsys 1536 pin-tool. […] Luminescence signal will be read with PerkinElmer ViewLux plate reader after 30 min room temperature incubation.

SMILES | activity change, negative = cytotoxicity [%]
CCN1C(=O)c2cccc3c(S(=O)(=O)Nc4ccccc4O)ccc1c23 | -9.78
O=C(O)c1cccc(S(=O)(=O)Nc2ccc(O)cc2Sc2nc3ccccc3s2)c1 | -10.1
COc1cc(OC)c(S(=O)(=O)Nc2ccccc2C(=O)O)cc1S(=O)(=O)Nc1ccccc1C(=O)O | 5.49
